# V-ATPase pH – yeast V-ATPase proton transport regulation by pHLuorin. S. cerevisiae, pHLuorin cytosolic pH fluorescence. response, % at 10 µM. 0.37% of 350,000 active; in the data active = response mostly above about 7.3%, no sharp cut-off; inactive = mostly below about 5.4%; note: actives read high
# Efflux pump inh – blocks antifungal efflux pumps in multiplex yeast assay; S. cerevisiae Candida pump triplex, Nile Red efflux; inhibition, % at 10 µM; 0.44% of 330,000 active; AID 485275;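 active = plate passing quality check with inhibition over a set limit, or well fluorescence over plate mean plus 4 SD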;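 note: Nile Red retained in pooled yeast measured as flow cytometry median fluorescence; higher means more Nile Red kept so more efflux inhibition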
# Mot1-301 SUMO – blocks SUMOylation pathway, rescuing yeast Mot1-301 growth. 1% of 320,000 active. AID 2716. S. cerevisiae Mot1-301 growth rescue, ATP luminescence, 38.5C; percent above DMSO median, 100 means doubled. growth rescue, % at 18.8 µM;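 active = every valid replicate shows activation above 250% relative to neutral control wells; inactive = the rest, any valid replicate at or below 250%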
# AI-2 QS modul – modulates the Vibrio harveyi AI-2 quorum sensing system; Vibrio harveyi JMH597 AI-2 luminescence/OD600 ratio, 9 h; hits give low values; strain lacks LuxN and CqsS sensors; 0 = neutral-control median; activity change, % at 7.5 µM; 0.4% of 300,000 active; AID 2094; in the data active = activity change below about -75%, passing the limit was not always enough;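 note: luminescence divided by OD600 gain over 9 h not by final OD600 alone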
# ATG4B inh – ATG4B (human) cysteine protease inhibition | ATG4B cleavage of LC3-PLA2, NBD-HPC fluorescence, 1 h | inhibition, % at 8.33 µM | 0.51% of 340,000 active | AID 504462; in the data active = inhibition above about 40%
# Target sequence (Q9Y4P1 whole entry, looked up): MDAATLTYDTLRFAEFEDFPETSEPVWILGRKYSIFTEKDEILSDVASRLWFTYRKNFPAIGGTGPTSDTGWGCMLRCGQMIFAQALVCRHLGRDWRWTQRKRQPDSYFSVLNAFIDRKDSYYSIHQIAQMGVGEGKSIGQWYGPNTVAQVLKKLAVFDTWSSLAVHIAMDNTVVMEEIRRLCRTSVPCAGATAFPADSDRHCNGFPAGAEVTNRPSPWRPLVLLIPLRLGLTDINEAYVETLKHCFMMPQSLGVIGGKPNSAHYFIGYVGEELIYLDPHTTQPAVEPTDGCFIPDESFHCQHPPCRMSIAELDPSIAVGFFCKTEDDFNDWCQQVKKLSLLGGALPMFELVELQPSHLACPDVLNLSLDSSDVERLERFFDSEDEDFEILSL
# Mot1 SUMO dose – SUMO pathway inhibitors in yeast Mot1-301 growth | shares compounds with Mot1-301 SUMO | S. cerevisiae Mot1-301 galactose growth, ATP luminescence, 24 h; -100 = growth of slx-deleted rescue strain | growth activity, percent, % at 42 µM | 2,300 tested, under 10 active;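 active = Signal drops as the depositor expects, and the fitted half-maximal dose is no more than ten times the top valid tested dose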;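 note: more negative values mean stronger growth rescue toward the control strain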
# Numbers stand for hits; - = inactive; . = not tested or not shown; + = active, no number. An excerpt weighted towards active compounds, which were near 2.5% of everything screened.
SMILES,V-ATPase pH,Efflux pump inh,Mot1-301 SUMO,AI-2 QS modul,ATG4B inh,Mot1 SUMO dose
N#Cc1cccc(NC(=O)CSc2n[nH]c(=O)[nH]c2=O)c1,-,-,651.6,-,-,-
Cc1ccc(N2CC(C(=O)Nc3cc(S(=O)(=O)N4CCCCC4)ccc3C)CC2=O)cc1 (stereo not given),-,.,.,.,.,.
O=C1C2CC=C(Cl)CC2C(=O)N1c1ncn[nH]1 (stereo not given),-,-,570.4,-,-,-
CS(=O)(=O)N(CCCC(=O)N1CCCCCC1)c1cccc(Cl)c1,-,-,-,-,-,.
CCOC(=O)CSc1nc2sc(C)c(C)c2c(=O)n1C,-,-,-,-,-,.
CCC(C)c1ccc(S(=O)(=O)N2CCN(C(=O)COc3ccc4c(C)cc(=O)oc4c3)CC2)cc1 (stereo not given),-,-,524.1,-,-,-
CC(C)CSC1=NSC2=NC(=O)/C(=C\c3cccs3)C(=N)N12,-,-,-,-,-,.
Cc1cc(C)n(C(C)CNS(=O)(=O)c2ccccc2)n1 (stereo not given),-,-,-,-,-,.
Cc1cccc(C)c1OCC(=O)Nc1ccccc1N1CCCCC1,-,-,-,-,-,.
COc1ccccc1-c1noc2c1C(=O)NCC2,-,.,.,.,.,.
CCCCN1C(=O)c2ccc(C(=O)NCc3ccco3)cc2C1=O,-,-,-,-,-,.
O=C(NCc1csc(-c2cccs2)n1)Nc1ccc(F)cc1F,-,-,437.8,-,-,-
CC(OC(=O)Cn1cnc2c1c(=O)n(C)c(=O)n2C)C(=O)NC1CCCCC1C (stereo not given),-,-,-,-,-,.
O=S(=O)(Cc1ccccc1)NCc1ccccn1,-,-,610.5,-,-,-
CCOC(=O)c1csc(CCNC(=O)c2ccccc2)n1,-,.,.,.,.,.
Cn1c(CSc2nc3ccccc3s2)nnc1SCC(=O)NCCN1CCOCC1,-,-,913.3,-,-,-
O=C(NCCNc1ccc(Cl)cc1[N+](=O)[O-])c1ccccc1F,-,-,473.7,-,-,-
O=C(O)CNS(=O)(=O)Cc1ccccc1,-,-,917.5,-,-,-
CCN(CC)C(=O)C1=C(C)N(CCCOC)C(=O)C(CC(=O)NCCCN(C)C)C1 (stereo not given),-,.,.,.,.,.
Cc1ncc2c(n1)-c1cc(F)ccc1SC2,-,-,-,-,-,.
Cc1c(NC(=O)c2ccc(N(C)S(C)(=O)=O)cc2)c(=O)n(-c2ccccc2)n1C,-,-,+,-,-,-
CC12CCC(=O)N1C(C(=O)Nc1ccccc1F)CS2 (stereo not given),-,-,792.6,-,-,-
CCOC(=O)c1cn(Cc2cccc(Cl)c2)nn1,-,-,-,-,-,.
CCC1=Nc2cc(C(=O)NCc3ccco3)ccc2Sc2ccc(Cl)cc21,-,-,-,-,-,.
Cc1cc(C)n(-c2nc(-c3ccccc3)cs2)n1,-,-,-,-,-,.
SMILES,V-ATPase pH,Efflux pump inh,Mot1-301 SUMO,AI-2 QS modul,ATG4B inh,Mot1 SUMO dose
O=C(C1CCCC1)N1CCCC(Nc2ccc(F)cc2)C1 (stereo not given),-,-,-,-,-,.
O=C(NC1CCCCC1)c1n[nH]c2c1CCCCC2,-,-,363.7,.,-,-
COc1ccc(-c2nnc(SCC(=O)N3CCCCC3)o2)cc1,-,-,542,-,-,-
O=C(O)c1cccc(NC(=O)c2cccc(S(=O)(=O)Nc3cccc([N+](=O)[O-])c3)c2)c1,-,-,419,-,-,-
CC1(C)CC2CC(C)(CN2S(=O)(=O)c2ccc(F)cc2F)C1 (stereo not given),-,-,-,.,-,.
COc1cc(NC(=O)CN2CCN(CC(=O)Nc3ccccc3OC)CC2)cc(OC)c1,-,-,518.1,-,-,-
O=C(c1cccnc1)N1CCCC(Nc2ccc(F)cc2)C1 (stereo not given),-,-,595.3,-,-,-
Cc1ccc(/C=N/NC(=O)NC23CC4CC(CC(C4)C2)C3)o1,-,-,742.9,-,-,-
CC(=Nc1ccccc1)C1=C(O)CCCC1=O,-,-,-,-,-,.
O=C(Nc1ccc(Cl)cc1Cl)c1cccc(N2C(=O)C=CC2=O)c1,78,-,550,-,-,-
Cc1ccc(C2(C)NC(=O)N(CC(=O)Nc3ccc(S(=O)(=O)Nc4nccs4)cc3)C2=O)cc1 (stereo not given),-,-,-,-,-,.
CC(=O)N1c2ccc([N+](=O)[O-])cc2NC(=O)CC1C (stereo not given),-,-,600.2,-,-,-
CCOC(=O)c1oc2ccccc2c1COC(=O)CNC(=O)c1cccc(C)c1,-,-,984.1,-,-,-
CN(C)c1ccc(/C=C(\NC(=O)c2ccccc2)C(=O)NCc2cccnc2)cc1,-,-,-,-,-,.
CCCC[C@H]1COCCS(=O)(=O)N1Cc1cccc([N+](=O)[O-])c1,-,-,-,-,-,.
Cc1cccc2cc3ccccc3nc12,-,-,-,-,-,.
Cc1ccccc1N1CCN(C2CCCN(C(=O)CCC(F)(F)F)C2)CC1 (stereo not given),-,-,-,-,-,.
COc1cc2cc(C(=O)N3CCN(Cc4ccc5c(c4)OCO5)CC3)[nH]c2cc1OC,-,-,-,-,-,.
Cc1ccc(NC(=O)Cn2c(=O)cnc3ccccc32)cc1S(=O)(=O)N1CCCCC1,-,-,.,.,-,.
CCCCCCC(C)n1[nH]c(=O)c2c(C)cc(=O)[nH]c21 (stereo not given),-,-,531,-,-,-
Cc1nc(CCNC(=O)c2ccccc2)cs1,-,-,641,-,-,-
CSCCC(NC(=O)c1ccccc1)C(=O)N1CCN(C(=O)c2ccccc2)CC1 (stereo not given),-,-,-,.,-,.
COc1ccc(OC)c(S(=O)(=O)N2CCN(c3ccccc3)CC2)c1,-,-,-,-,-,.
COCC(C)n1c(SCC(=O)NNC(=O)c2ccccc2)nc2ccccc2c1=O (stereo not given),-,-,439,-,-,-
COCCN(CC(=O)Nc1ccccc1C(F)(F)F)C(=O)/C=C/c1ccc2ccccc2n1,-,-,-,.,-,.
Cc1csc(=O)n1CC(=O)OCC(=O)Nc1cc([N+](=O)[O-])ccc1Cl,-,-,485,-,-,-
CCOc1ccc(S(=O)(=O)N2CCCCC2)cc1NC(=O)c1ccccc1,-,.,.,.,-,.
